To fix the notation:
T1: UNK ZnF1-3 (human, UniProt Q9C0B0 31-174)
T1 sequence: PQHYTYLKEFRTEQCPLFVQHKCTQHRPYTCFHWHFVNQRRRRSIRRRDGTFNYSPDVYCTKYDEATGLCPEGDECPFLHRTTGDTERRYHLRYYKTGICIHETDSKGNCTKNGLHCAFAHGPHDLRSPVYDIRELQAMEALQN

B1: chr4:153332861:153332862:-_ENSG00000109670_ENST00000281708|hu_mus|FALSE|FALSE (ssRNA)
RNA: GGGAGUUCUACAGUCCGACGAUCCUCCUCUUGAUGUCUCGCUUGCUGCUGUGGAUCCUCCUCAACCACGCGAUUCAUCUGUCCCUCAUCAACCUGGCUUGAGGAAGCAUUCCCUCUCAGAGAGCCUCCAGUUCGUCGUCUUUUCAACAGAGGAUUGAGCAUCA
B2: 46544062_46544572_2905_CDS_ENSG00000123200_ENST00000242848|human|control|control (ssRNA)
RNA: GGGAGUUCUACAGUCCGACGAUCUUCUUGAGGUCGUACAACUUGGCUCAAGAGUCUGUGUUUUUCAUUUUUAUCAUCUCCACUGUUGUAGGCAUCACUGUCCGGAGAAUGUUCACGCCGGCGCUUCGGGGACUGUCUAGGGCUCAACAGAGGAUUGAGCAUCA
B3: chr2:180329438:180329439:+_ENSMUSG00000049401_ENSMUST00000029087|mus_mus|FALSE|FALSE (ssRNA)
RNA: GGGAGUUCUACAGUCCGACGAUCCUCAGAGACACCCUGAGGAUCUGGCUCCCCUGGGACCUGCUCCUGCCUGUUCCCCUCCAACUUCCUCUUCUUGCUUUCUUUGGGACUCGGGGACUUAGCCUCAUGCCUUUGGUCCCCAUCCAACAGAGGAUUGAGCAUCA
B4: chr3:150289932:150289933:+_ENSG00000144895_ENST00000460851|hu_hu|hu_hu_hu_mus_False|18_28 (ssRNA)
RNA: GGGAGUUCUACAGUCCGACGAUCCUUGUAGUUUUUAACAUCCCAUACUUCCAUUUGUCCUCGAAGAUUUCCAAAUCCAGCCAGCACUAAUAUAUGUCCAUGAGGGCUAUAGUAGGCUGCAUUACGAGGACCAGUCCCAAAGUCCAACAGAGGAUUGAGCAUCA
B5: chr16:94664382:94664383:+_ENSMUSG00000040785_ENSMUST00000117648|mus_hu|FALSE|FALSE (ssRNA)
RNA: GGGAGUUCUACAGUCCGACGAUCAAAAGCUGGUGCUGAAGAUGAAUCUGACACUGGUUUAGACUUUACAUCUGGUUUAAAUUCCCUAGCAGCUGGAUUCAGUUGUAGUUUAACUCGUACAUACUCCCCUGCUUUUGAAAUUUCCAACAGAGGAUUGAGCAUCA
B6: chr11:88707168:88707169:-_ENSMUSG00000018428_ENSMUST00000018572|mus_mus|FALSE|FALSE (ssRNA)
RNA: GGGAGUUCUACAGUCCGACGAUCAAGGGGAAGAGCGAACGCAACUGGAUUGCCAUCUUGGAGUCAGUCGAUGUGAAGUAGCUACACCUGCUCCUGGGCGACCGUCUAGGCACUCAAUCCUCCCGCCACCGCCCCCUGGCCCCCCAACAGAGGAUUGAGCAUCA

The full ranking holds about 24,000 sequences; the median of “enrichment r” is about 0.99, and the highest 2% start at about 3.7. What follows is part of a selection rich in the highest values, with near analogues and random picks from the rest.

This assay deals with T1, UNK ZnF1-3. In words: nsRBNS (natural sequence RNA bind-n-seq); RBNS binding buffer (assumed for nsRBNS): 25 mM Tris pH 7.5, 150 mM KCl, 3 mM MgCl2, 0.01% Triton X-100, 500 ug/ml BSA, 20 U/ml SUPERase-In, 4 C; UNK is unkempt and MSI1 is Musashi-1; names of the RNAs are library labels; protein concentration not given here; high values mean tight binding.
With B1, the binding signal was found to be 0.439 enrichment R.

In turn, B2 had a binding signal of 0.885 enrichment R.

B3 gave a binding signal of 0.716 enrichment R. The result for B4 reads 0.862 enrichment R.

B5 had a binding signal of 1 enrichment R. The result for B6 reads 1.08 enrichment R.
